The list is not random: actives were taken first. Their share in the collection is about 8.7%.
VACV mCherry inh: inhibitors of vaccinia virus infection (mCherry reporter signal). Potency, µM (titrated, usually from 36.5 µM), hits mostly inhibitors. Vaccinia virus mCherry reporter infection, fluorescence. 0.63% of 310,000 active; calls by dose curve; tested in A549 cells; further: nearly all actives have a fitted effect of over 35% in size
Pf growth 96h: inhibits malaria parasite growth, 96 h | P. falciparum luciferase reporter growth, 96 h | Potency, µM (highest dose often 28.7 µM), usual class: inhibitors | 6.9% of 320,000 active
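Cell-based qHTS: luciferase-tagged P. falciparum in erythrocytes (2% hematocrit, 0.05% parasitemia final) incubated with compounds for 96 hours, 37 C, 5% CO2; luciferase detection reagent then added and luminescence measured.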
Vaccinia Venus: vaccinia inhibition (Venus reporter); 0.46% of 330,000 active; AID 720580; Vaccinia virus Venus reporter expression, fluorescence; Potency, µM (doses to about 36.5 µM), most hits filed as inhibitors; calls by dose curve; tested in A549 cells; further: nearly all actives have a fitted effect of over 30% in size
AMA1 RON2 block: AMA1-RON2 (P. falciparum) interaction inhibition. 0.2% of 360,000 active. AID 720542. AlphaScreen AMA1-biotinylated RON2 peptide binding. Potency, µM (titrated, usually from 58.2 µM), usual class: inhibitors; further: nearly all actives have a fitted effect of over 45% in size
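AMA1 (3D7) with his tag at 25 nM final met compounds first, then biotinylated RON2 peptide at 25 nM; detection used donor plus acceptor beads, 10 µg/mL apiece, read by AlphaScreen after 30 min at room temperature.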
Pf growth 48h: P. falciparum growth inhibition at 48 hours (one generation); 5.9% of 310,000 active; P. falciparum luciferase growth in erythrocytes, 48 h; Potency, µM (doses to about 28.7 µM), usual class: inhibitors; AID 504832
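Luciferase-expressing parasites in RBCs, 2% Hct / 0.1% parasitemia final; RPMI 1640 + 0.5% Albumax; 37 C, 5% CO2, one generation; luminescence read-out, lower signal = inhibition.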
Of the large screens only hits and unclear results are named; the others gave an inactive call. Unless noted, the call rests on the fitted dose curve; in most records, active means well fitted curve in the direction sought with a large enough effect; inconclusive means small, poorly fitted or top-dose-only effect, or another doubt; inactive means no such curve, though single readings can be large; an effect the other way counts as inactive or inconclusive.

CCCc1nc2ccc([N+](=O)[O-])cc2[nH]1	Pf growth 96h 10µM
Cc1nn(CC(=O)N2CCC(C)CC2)c(=O)c2cc3sccc3n12	none (no result: Pf growth 96h, AMA1 RON2 block, Pf growth 48h)
Cc1c(CCC(=O)O)c(=O)oc2cc3occ(C(C)(C)C)c3cc12	Pf growth 96h 1µM
Cc1ccc(C(=O)Nc2ccc(S(=O)(=O)N3CCCC3)cc2)s1	Pf growth 96h 13µM, Pf growth 48h inconclusive (no result: VACV mCherry inh, Vaccinia Venus)
CCOC(=O)N1CCN(C(=O)c2ccccc2NC(=O)c2ccc(C(C)(C)C)cc2)CC1	Pf growth 96h inconclusive, Pf growth 48h 10.4µM
CC1(OC(=O)C2CCCC2)C(=O)C=C2C=C(c3ccsc3)N(C3CCCC3)C=C2C1=O (stereo not given)	Pf growth 96h 10µM, Pf growth 48h inconclusive
Cc1ccc(N(C(=O)c2ccccc2Cl)C2=NC(C)CS2)c(C)c1 (stereo not given)	Pf growth 96h 14.7µM, Pf growth 48h inconclusive
COc1ccccc1Nc1cc(C(=O)NCCCN2CCOCC2)c2ccccc2n1	Pf growth 96h 0.93µM (no result: Pf growth 48h)
Fc1ccccc1C1c2cccn2CCN1C(=S)Nc1cccc(Br)c1 (stereo not given)	Pf growth 48h 9.28µM
COc1cccc(-c2cc(-c3cccnc3)nc(N)c2C#N)c1	none (no result: VACV mCherry inh, Vaccinia Venus)
COc1cccc(CN(C)C(=O)CN2C(=O)NC(c3ccccc3)(c3ccccc3)C2=O)c1OC	Pf growth 96h 12µM, Pf growth 48h inconclusive (no result: VACV mCherry inh, Vaccinia Venus)
O=C(c1cccc(NS(=O)(=O)c2ccc(F)c(F)c2)c1)N1CCN(C(c2ccccc2)c2ccccc2)CC1	Pf growth 96h inconclusive, Vaccinia Venus inconclusive, Pf growth 48h 13µM
COc1ccc(-c2c(C)nn3c(N4CCC5(CC4)OCCO5)cc(C)nc23)cc1OC	Pf growth 48h 12µM
O=C(c1ccccc1)c1nn(-c2ccccc2)c2nnc(Cc3ccccc3)c(=O)n12	Pf growth 96h 10µM, Pf growth 48h 10µM (no result: VACV mCherry inh, Vaccinia Venus)
O=C(Nc1cc(S(=O)(=O)N2CCOCC2)ccc1N1CCOCC1)C1CCCO1 (stereo not given)	none
COc1cc(C(=O)Nc2ccc(C(=O)O)cc2)ccc1OC(C)=O	Pf growth 96h 2.3µM (no result: VACV mCherry inh, Vaccinia Venus)
COc1ccccc1C(=O)NC1(C(F)(F)F)C(=O)Nc2c1c(=O)[nH]c(=O)n2-c1ccccc1 (stereo not given)	none (no result: Pf growth 96h, AMA1 RON2 block, Pf growth 48h)
COc1ccc(N(CC(=O)NCc2ccc(Cl)cc2)S(=O)(=O)c2ccccc2[N+](=O)[O-])c(OC)c1	Pf growth 48h 8.28µM
CC1=C(C(N)=O)C(c2cccs2)n2nc(-c3cccc(Cl)c3)nc2N1 (stereo not given)	none (no result: VACV mCherry inh, Vaccinia Venus)
COc1cc2c(cc1NC(=O)c1ccccc1C)n(C)c(=O)n2C	none (no result: Pf growth 96h, AMA1 RON2 block, Pf growth 48h)
CCN(Cc1ccccc1)c1ccc(/C=C(\C#N)c2ccccn2)cc1	Pf growth 96h inconclusive
CCn1c(CNC(=O)c2ccc(Cl)cc2)nnc1SCC(=O)NC1=NCCS1	Pf growth 96h 8.3µM
O=C(O)C1C2C=CC(C2)C1C(=O)OCc1ccccc1 (stereo not given)	Pf growth 96h 9.28µM
N#Cc1c(-c2ccc(Br)cc2)cc(-c2cccnc2)nc1N	none
CCCC12CN3CC(C)(CN(C1)C3c1ccc(OC)cc1)C2=O (stereo not given)	Pf growth 48h inconclusive (no result: VACV mCherry inh)
COCCN(Cc1nc2ccccc2c(=O)[nH]1)C(=O)COc1c(C)cc(Cl)cc1C	Pf growth 96h inconclusive, Pf growth 48h inconclusive (no result: VACV mCherry inh, Vaccinia Venus)
CCC(C)(C)n1nnnc1C(C(C)C)N(Cc1cccnc1)Cc1ccco1 (stereo not given)	Pf growth 48h inconclusive
CN1CCN(CCCNC(=O)C2CC(=O)N(C3CCCCC3)C2)CC1 (stereo not given)	none (no result: VACV mCherry inh)

Screens deposited in PubChem by National Center for Advancing Translational Sciences (NCATS).
